Assay results taken from PubChem BioAssay AID431 (Sanford-Burnham Center for Chemical Genomics, 2006).
In all, about 63,000 compounds went through this assay and about 1,100 (1.7%) were called active. The sample as a whole holds a higher share of actives than the screen did. Potency and affinity values are given separately. Unmarked numbers belong to inactive results.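 How the source made its calls: active means compounds whose percent cytotoxicity in the single-dose primary screen, scaled between solvent and toxic-drug controls, exceeds 50; inactive means the rest.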

Test: cytotoxicity in KRAS-transformed pancreatic duct cells, primary screen, cell-based, fluorescence, HTS (AID 431);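 further: 0% = DMSO solvent wells and 100% = doxorubicin-treated wells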
Settings: HPDE-C7K KRASV12 cells, Alamar Blue viability, 48 h; at 10 µM; hits give high values

Row | SMILES | cytotoxicity
1 | c1ccc(-c2nc(N3CCN(c4ccccc4)CC3)nc(-n3ccnc3)n2)cc1 | 30.8%
2 | CCOC(=O)C1CCN(Cc2ccc(O)c3ncccc23)CC1 | -4.5%
3 | CCn1c(=O)c(C(=O)NCCNCCO)c(O)c2ccccc21 | 13.9%
4 | CCOC(=O)c1cc(-c2ccco2)nc2c1c(C)nn2-c1ccccc1 | -7.1%
5 | Cc1ccc(C(C)NC(=O)c2c(C)noc2C)cc1C (stereo unspecified) | -2.1%
6 | COc1cc2nc(-c3cccs3)oc(=O)c2cc1OC | 9.6%
7 | CCOc1ccc(OCC)c(NC(=O)CN2CCN(c3cccc(C)c3C)CC2)c1 | -0.1%
8 | CC1=C(C(=O)OCc2ccccc2)C(c2ccco2)C2=C(CC(C)(C)CC2=O)N1 (stereo unspecified) | 7.4%
9 | CSc1nc2ccc(NS(=O)(=O)c3ccc(Cl)s3)cc2s1 | 54.6% (active)
10 | Cc1ccccc1NC(=O)N1C2CCCC1CC(NC(=O)C(C)(C)C)C2 (stereo unspecified) | -3.9%
11 | CC(C)Cc1nc(C(N)=O)c2[nH]c(=O)n(-c3ccc(F)cc3)c2n1 | -1.8%
12 | COc1ccc(Oc2cn[nH]c2-c2ccc(O)cc2O)cc1 | 24.9%
13 | COc1cc2ccccc2cc1C(=O)Nc1ccc(N2CCN(C)CC2)cc1 | 65.5% (active)
14 | Cc1nc2sc3c(c2c2nnc(SCC(=O)NCc4ccco4)n12)CCCC3 | 5.1%
15 | CCCC(=O)Nc1ccccc1NC(=O)CN(C)S(=O)(=O)c1ccccc1 | -1.8%
16 | COc1ccc2c(C)nc(Nc3nc(C)cc(=O)[nH]3)nc2c1 | 87.3% (active)
17 | C/C=C/Cn1c(SCc2ccccc2)nc2c1c(=O)[nH]c(=O)n2C | 1.2%
18 | C=CCn1c(O)c(C2=c3ccccc3=NC2=O)s/c1=N/c1nccs1 | -2.3%
19 | CCOC(=O)CSC1=C(C#N)C(c2ccc(F)cc2)C(C(C)=O)=C(C)N1 (stereo unspecified) | -0.1%
20 | Cn1c(NCCN2CCOCC2)nc2c1c(=O)n(Cc1cccc(Cl)c1)c(=O)n2C | 22.4%
21 | COc1nc(Nc2nc3ccccc3c(=O)[nH]2)nc2ccc(C)cc12 | 91.7% (active)
22 | CC(=O)C1=C(O)C(=O)N(CCN(C)C)C1c1ccc(Cl)cc1 (stereo unspecified) | 1%
23 | Cc1nn2c(-c3ccc(Cl)cc3Cl)nnc2s1 | -0.2%
24 | CCOC(=O)c1cc(C)n(CCc2ccccc2)c1C | 0.4%
25 | CC(=O)N1CCN(c2ccc(Nc3ncnc4c3oc3ccccc34)cc2)CC1 | 19.3%
26 | COc1ccc(S(=O)(=O)NC2CC3CCC2C3)cc1Cl (stereo unspecified) | 5%

Row | SMILES | cytotoxicity
27 | Cc1cc(O)cc(=O)n1Cc1ccco1 | -8.3%
28 | CCOc1ccc(CN2C(=O)CCC2(C)C(=O)NCc2cccnc2)cc1 (stereo unspecified) | 6.9%
29 | Cc1c(NC(=O)c2ccc(Br)o2)c(=O)n(-c2ccccc2)n1C | 12.6%
30 | COc1ccccc1N1CCN(C(=O)C2CCN(S(=O)(=O)c3ccc(Cl)cc3)CC2)CC1 | -11.9%
31 | CS(=O)(=O)N1CCC(c2noc(-c3ccc(C(F)(F)F)cc3)n2)CC1 | 0.2%
32 | CCc1c(C)nc2ncnn2c1NCCc1ccc(OC)cc1 | 64.2% (active)
33 | O=C1CCCc2sc3c(c2N1)CCCCC3 | 6.3%
34 | CCOC(=O)c1cc(NC(=O)c2ccoc2C)cc(C(=O)OCC)c1 | 15.5%
35 | Cn1c(NCCCN2CCOCC2)nc2c1c(=O)n(Cc1ccc(Cl)cc1Cl)c(=O)n2C | 50.6% (active)
36 | CC(C)NC(=O)CN1CCN(c2ncccn2)CC1 | -7.7%
37 | c1ccc(Cn2nnc3c(N4CCCC4)ncnc32)cc1 | 8.8%
38 | COC(=O)Cc1csc(N)n1 | -19.5%
39 | CC1CC(=O)N(CC(=O)N2CCCC2)c2ccccc2S1 (stereo unspecified) | -21%
40 | COc1cccc(C(=O)Nc2ccc(NC(=O)C(C)(C)C)cn2)c1 | 19.5%
41 | CCOC(=O)Cn1c(=O)oc2cc(S(=O)(=O)Nc3cc(Cl)ccc3OC)ccc21 | 0.7%
42 | COc1cc(NC(=O)C2C3C=CC(C3)C2C(=O)O)c(OC)cc1Cl (stereo unspecified) | 2.1%
43 | Cc1n[nH]c(C)c1S(=O)(=O)N1CCN(C(=O)c2ccco2)CC1 | 4%
44 | CCOc1ccccc1C1CC(=O)Nc2cc3c(cc21)OCO3 (stereo unspecified) | 55.9% (active)
45 | CCOC(=O)C1=C(C)N=C2SC(CC)C(=O)N2C1c1cccc(F)c1 (stereo unspecified) | -16.9%
46 | COc1ccc(S(=O)(=O)n2nc(OC(=O)c3c(-c4ccccc4Cl)noc3C)cc2N)cc1 | 51.1% (active)
47 | Cc1nnc2sc(-c3csc4c3CCCC4)nn12 | 3.5%
48 | Cc1cccc2cc(C#N)c(SCC(=O)N3CCC(C)CC3)nc12 | 2.7%
49 | COc1ccc(OC(=O)c2cc3ccccc3o2)cc1 | 12.8%
50 | O=C(CSCc1ccccc1)NC1CCSC1=O (stereo unspecified) | 11.9%
51 | CCCOc1ccccc1C1CC(=O)NC2=C1C(=O)CCC2 (stereo unspecified) | 36.3%
52 | CCOC(=O)c1ccc(CNC(=O)c2cc3cccc(OC)c3oc2=O)o1 | -2.4%

Row | SMILES | cytotoxicity
53 | Cc1cc(-c2ccccc2)c(C#N)c(N)n1 | 12.6%
54 | CCOC(=O)c1ccc(NC(=O)CCC(=O)OC)cc1 | 0%
55 | CC1(N2CCOCC2)CC2(O)C(=[N+]1[O-])CCc1c2no[n+]1[O-] (stereo unspecified) | 58.3% (active)
56 | CCNC(=O)N1C(=O)C2(OCCO2)c2ccccc21 | -11.6%
57 | O=C(Nc1cccc(C(F)(F)F)c1)c1cccnc1N1CCN(CCO)CC1 | -13.4%
58 | CCC1CCCCN1S(=O)(=O)c1ccc(C(=O)Nc2nnc(-c3cccs3)o2)cc1 (stereo unspecified) | 11.8%
59 | COc1ccc(NC(=O)CN2CCN(S(=O)(=O)c3ccc(C(C)C)cc3)CC2)cc1OC | -1.5%
60 | COc1ccc(NC(=O)C2CCCN2C(=O)NCc2ccccc2)c(OC)c1 (stereo unspecified) | -13.7%
61 | CCC(NC(=O)OC(C)(C)C)C(=O)Oc1ccc2c3c(c(=O)oc2c1)CCC3 (stereo unspecified) | -7.2%
62 | CCn1cc(C(=O)NCc2ccccn2)c(=O)c2cc(F)c(N3CCN(C)CC3)cc21 | 2.1%
63 | CCCCNc1cc(C)nc(NCc2ccccc2)n1 | 82.9% (active)
64 | O=c1[nH]c(=O)n([C@H]2C[C@H](O)[C@@H](CO)O2)cc1F | 55.6% (active)
65 | O=C(Nc1ccccc1N1CCCC1)c1ccc(Br)o1 | -3.3%
66 | CCCCn1c2c(c3ccccc31)CCc1nonc1-2 | 14.8%
67 | CCOC(=O)CSc1nnc(CNC(=O)c2ccco2)n1C | -0.1%
68 | CC1(C)CC(=O)c2cnn(-c3nc4ccccc4[nH]3)c2C1 | -19%
69 | Clc1ccc2[nH]c3c(NCC4CCCO4)ncnc3c2c1 (stereo unspecified) | 57.6% (active)
70 | FC(F)(F)c1cc(-c2ccco2)nc(-n2nnc3ccccc32)n1 | 3.9%
71 | COc1ccc(OC)c(Nc2cc(C)nc3ccccc23)c1 | 1.1%
72 | c1cncc(C2Nc3ccccc3-c3nc4ccccc4n32)c1 (stereo unspecified) | 3.3%
73 | CCOc1ncccc1C(=O)OCC(=O)c1ccc[nH]1 | 2.7%
74 | Cc1ccc(Cl)cc1NC(=O)c1ocnc1C | 0.3%
75 | Cc1nnc(C)n1/N=C/C=C/c1ccccc1 | -40%
76 | CCCCNc1ncnc2c1cnn2-c1ccccc1 | 61.8% (active)
77 | Cc1c(C)c2cc(Cl)c(OCc3nn[nH]n3)cc2oc1=O | -12%
78 | CCN(CC)S(=O)(=O)c1cc(C(=O)Oc2ccccc2OC)ccc1OC | 2.8%

Row | SMILES | cytotoxicity
79 | Cc1noc(C)c1CSc1nc2ccccc2nc1NS(=O)(=O)c1ccc(Cl)cc1 | 64.6% (active)
80 | CCOc1ccc(-c2nnc(-c3ccco3)o2)cc1OCC | 1.7%
81 | COc1ccc(C(O)C(CN2CCOCC2)c2ccccc2)cc1F (stereo unspecified) | -8.6%
82 | O=C(OC(C(=O)NCC1CCCO1)c1ccccc1F)c1ccco1 (stereo unspecified) | 8.7%
83 | COc1ccc(-c2noc(C3CCCN(C(=O)c4cccs4)C3)n2)cc1 (stereo unspecified) | -10.3%
84 | O=C(Cc1cn2ccsc2n1)Nc1nc2c(s1)CCCC2 | 23.2%
85 | Cc1noc(C)c1CSc1nnc(-c2ccncc2)n1-c1cccc(Cl)c1C | -13.5%
86 | CCN(CCNC(=O)C1CCN(S(C)(=O)=O)CC1)c1ccccc1 | -4.7%
87 | Nc1nonc1C(=O)NCCNCc1ccccc1OCc1ccccc1F | 0.9%
88 | CC(=O)Nc1ccc(S(=O)(=O)c2ccc(N)cc2)cc1N | -5.2%
89 | CC(C)(C)c1ccc(OCC(=O)NCc2ccco2)c(Br)c1 | 84.5% (active)
90 | COc1cc2c(cc1OC)C(/C(C#N)=N\O)=NC(C)(C)C2 | 7%
91 | Cc1cc(-c2csc(N)n2)c(C)n1CCc1ccccc1 | 99.3% (active)
92 | CCCSc1nnc(NC(=O)c2sc3nc(-c4cccs4)ccc3c2N)s1 | 22.7%
93 | COc1ccc(CCn2c(C)ccc2C)cc1OC | -8.8%
94 | O=C(CN1CCc2ccccc2C1)c1cccs1 | -6.1%
95 | CCc1cc(C(=O)Cc2ccc(F)cc2)c(O)cc1O | 50.9% (active)
96 | Cc1cc(C)c(C)c(S(=O)(=O)NCc2cccnc2)c1C | -6.4%
97 | CCN1CCN(c2ncnc3c2sc(=S)n3-c2ccccc2)CC1 | 2.5%
98 | O=c1/c(=C\c2cccnc2)sc2nc3ccccc3n12 | -13.6%
99 | O=C(c1cccc(C(=O)N2CCN(c3ncccn3)CC2)c1)N1CCN(c2ncccn2)CC1 | -2.4%
100 | CCOC(=O)c1c(CN2CCN(CCO)CC2)n(C)c2cc(Br)c(OC)cc12 | 98.7% (active)
101 | CCNc1nc(Oc2ccc(=O)n(-c3ccccc3)n2)nc(N2CCOCC2)n1 | 4.3%
